The source made the active and inactive calls. How the source made its calls: active means hit-call score of the fitted dose curve at least 0.9, where 1 is the maximum; inconclusive means response in the unintended direction; inactive means score below 0.9.

Sequence of Estrogen receptor (Homo sapiens) (P03372 whole entry, looked up, the tested form may be a part): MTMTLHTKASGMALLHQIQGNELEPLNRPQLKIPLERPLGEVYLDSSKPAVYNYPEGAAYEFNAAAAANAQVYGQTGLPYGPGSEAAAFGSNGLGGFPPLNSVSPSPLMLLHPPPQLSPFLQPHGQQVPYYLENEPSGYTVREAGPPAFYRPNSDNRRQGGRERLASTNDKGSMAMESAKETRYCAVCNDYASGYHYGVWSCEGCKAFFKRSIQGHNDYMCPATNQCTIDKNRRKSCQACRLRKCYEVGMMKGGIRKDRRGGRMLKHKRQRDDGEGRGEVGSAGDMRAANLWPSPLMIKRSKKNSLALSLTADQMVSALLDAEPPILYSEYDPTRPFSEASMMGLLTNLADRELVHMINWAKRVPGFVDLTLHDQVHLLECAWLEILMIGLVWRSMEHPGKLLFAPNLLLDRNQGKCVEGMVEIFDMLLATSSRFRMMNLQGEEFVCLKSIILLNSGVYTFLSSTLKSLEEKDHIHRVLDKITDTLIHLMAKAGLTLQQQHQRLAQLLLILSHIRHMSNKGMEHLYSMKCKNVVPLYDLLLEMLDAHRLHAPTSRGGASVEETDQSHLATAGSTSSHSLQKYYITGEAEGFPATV

This test concerns the target Estrogen receptor (Homo sapiens) (UniProt P03372). Description: OT_ER_ERaERa_1440: Odyssey Thera (OT) 24-hour HEK293T Protein-Complementation Assay for Estrogen Receptor-alpha/-alpha Homodimer (AID 2283349).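 Further: hits raise fluorescence above DMSO for agonists and antagonists alike.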 The protocol:
OT_ER_ERaERa_1440 is a cell-based assay that uses HEK293T, a human kidney cell line, with measurements taken at 24 hours after chemical dosing in a 384-well plate.OT_ER_ERaERa_1440 is one of one assay component(s) measured or calculated from the OT_ER_ERaERa_1440 assay. It is designed to make measurements of protein fragment complementation, a form of binding reporter, as detected with fluorescence intensity signals by Protein-fragment Complementation technology.Data from the assay component OT_ER_ERaERa_1440 was analyzed into 1 assay endpoint. This assay endpoint, OT_ER_ERaERa_1440, was analyzed in the positive analysis fitting direction relative to DMSO as the negative control and baseline of activity. Using a type of binding reporter, measures of receptor for gain-of-signal activity can be used to understand the binding at the pathway-level as they relate to the gene ESR1. Furthermore, this assay endpoint can be referred to as a primary readout, because the performed assay has only produced 1 assay endpoint. To generalize the intended target to other relatable targets, this assay endpoint is annotated to the nuclear receptor intended target family, where the subfamily is steroidal.
Protein-fragment complementation assay, or PCA, is a method for the identification and quantification of protein-protein interactions. In the PCA, the proteins of interest ("bait" and "prey") are each covalently linked to fragments of a third protein (e.g. DHFR, which acts as a "reporter"). Interaction between the bait and the prey proteins brings the fragments of the reporter protein in close proximity to allow them to form a functional reporter protein whose activity can be measured. The OT ER alpha / ER alpha assay is a homodimer PCA of the ligand binding domain (amino acids 310-547) of human ER alpha stably expressed in HEK293T cells. […] Fluorescent signal in the basal state of the assay is very low and is primarily punctuate and cytoplasmic. Modulation of this assay is quantified as an increase in mean fluorescence intensity in the nucleus (for agonists) or in the nucleus and cytoplasm (antagonists) relative to vehicle controls, and can be quantified on a high content imaging device or a laser scanning cytometer. The latter instrument is favored for this assay because of the rapid mode of data acquisition, the ability to acquire data from the entire cell population in a well (as opposed to a fraction of the well on the high content devices) and the larger dynamic range typically achieved with this instrument. To assess sensitivity of the ER alpha/ER alpha LBD assay to ligand, cells were treated with the ER agonist 17 beta-estradiol (E2) in 10-point concentration- response format for 24 hours and monitored response on a laser scanning plate cytometer (Acumen eX3; TTP Lab Tech).
For `O=C(O)c1cccc(C(=O)O)n1`, the molecule was classed as inactive.
Still for that read-out and setting: next, `COc1cc([N+](=O)[O-])ccc1N`: “inactive”; `CCc1ccccc1O`: “inactive”.
In the case of `CCCCCC(C)OC(=O)COc1ccc(Cl)c2cccnc12` (centres undefined), the outcome was inactive.
Same read-out and setting: the value for `CN(C)CCOC(c1ccccc1)c1ccccc1` was “inactive”.
Regarding `CCCCCCCCCCCCOC(=O)c1cc(O)c(O)c(O)c1`, the concentration at half-maximal activity (AC50) (as a rule, the concentration giving half of the maximal activity seen) was 11.9 µM (active).
Take `NC(=NCCCCCCN=C(N)/N=C(\N)Nc1ccc(Cl)cc1)/N=C(\N)Nc1ccc(Cl)cc1`: the molecule was called inactive.
For the molecule `CCCCCCc1ccc(N)cc1`, the molecule was classed as inactive.
Same read-out and setting: next, `N=C(N)c1ccc(OCCCCCOc2ccc(C(=N)N)cc2)cc1`: “inactive”.
On to `NCCN`, for which the molecule was called inactive.
The same measure, in the same setting: the value for `CN(Cc1cnc2nc(N)nc(N)c2n1)c1ccc(C(=O)N[C@@H](CCC(=O)O)C(=O)O)cc1` was “inactive”.
Same read-out and setting: next, `Cc1cc(C(=C2C=CC(=Nc3ccc(S(=O)(=O)O)cc3)C=C2)c2ccc(Nc3ccc(S(=O)(=O)O)cc3)cc2)cc(S(=O)(=O)O)c1N`: “inactive”; `Cc1cc(Cc2cc(C)cc(C(C)(C)C)c2O)c(O)c(C(C)(C)C)c1`: “inactive”; `CCCCCCCCCC=CCC1CC(=O)OC1=O` (centres undefined): “inactive”.
Same read-out and setting: next, `CCCCc1oc2ccccc2c1C(=O)c1cc(I)c(OCCN(CC)CC)c(I)c1`: “inactive”; `C=CC(C)(CCC=C(C)C)OC(C)=O` (centres undefined): “inactive”; `CCCCCCC(C)(C)C(=O)O`: “inactive”.
As to `CCCCc1ccc2ccccc2c1S(=O)(=O)O`, the result was inactive.
Consider `NCc1cccc(CN)c1`, for which the molecule was classed as inactive.

The values above are taken from PubChem BioAssay (EPA / NIEHS).
